Pf growth 48h: P. falciparum growth inhibition at 48 hours (one generation). P. falciparum luciferase growth in erythrocytes, 48 h. Potency, µM (titrated, usually from 28.7 µM), without a hit: at the highest dose activity change, negative = inhibition, hits mostly inhibitors. hit rate 5.9% among 310,000. AID 504832; further: potency means the concentration at half of the fitted maximal effect; on the % scale 0 is the no-effect control and ±100 the full control effect
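Parasite viability was followed by luminescence of a genomically integrated firefly luciferase. Cultures held 0.1% parasitemia at 2% hematocrit (final), incubated under 5% CO2 at 37 C.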
Pf growth 96h: P. falciparum growth inhibition at 96 hour, primary screen for plastid delayed-death inhibitors; Potency, µM (doses to about 28.7 µM), for inactives: at the highest dose activity change, negative = inhibition, actives largely listed as inhibitors; hit rate 6.9% among 320,000; P. falciparum luciferase reporter growth, 96 h; further: potency means the concentration at half of the fitted maximal effect; on the % scale 0 is the no-effect control and ±100 the full control effect
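Compounds incubated with erythrocytes infected by luciferase-expressing P. falciparum (2% hematocrit, 0.05% parasitemia final) for 96 hours, 37 C in 5% CO2. Growth inhibition scored as decreased luciferase luminescence.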
Shiga inhibitor: blocks Shiga toxin action in Vero cells. Vero cells, Shiga toxin protein synthesis inhibition reporter. inhibition, % at 38.7 µM. hit rate 9.2% among 290,000; in the data active means inhibition mostly above about 28%, no sharp cut-off; inactive means mostly below about 43%; further: 0% is about no effect
NS1 function inh: blocks influenza NS1 protein function. Potency, µM (series often up to 46.1 µM), for inactives: at the top dose activity, positive = more growth. hit rate 0.4% among 270,000; calls by dose curve; further: potency means the concentration at half of the fitted maximal effect; actives are rising curves; nearly all actives have a fitted effect of over 50% in size
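A cell-based growth assay was used: compounds that relieve NS1-induced slow growth of budding yeast raise OD600. Assay medium was yeast nitrogen base with ammonium sulphate and -URA supplement, pH 6.0, with 2% galactose.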
CHX counter: affects cycloheximide protein synthesis inhibition readout, counter-screen; cell reporter, cycloheximide protein synthesis inhibition counterscreen; max response, %; hit rate 12% among 300,000; AID 2314; in the data active means max response mostly above about 13%, no sharp cut-off; inactive means mostly below about 14%; further: read at 38.3 µM for the half of the compounds with a filed dose; 0% is about no effect
SARS PLpro yeast: SARS-CoV PLP inhibition in yeast | S. cerevisiae expressing SARS-CoV PLpro, growth rescue | Potency, µM (highest dose often 32.9 µM), for the others: at the top dose activity, positive = growth rescue, usual class: activators | hit rate 0.19% among 330,000; calls by dose curve; further: potency means the concentration at half of the fitted maximal effect; 0% is about no effect; nearly all actives have a fitted effect of over 55% in size
* marks the source's active call; other numbers are inactive results; i = inactive; ? = inconclusive; . = no result given; [ ] = another dose, or the depositor's remark. A selection: hits, their analogues and other compounds. The true share with any hit is near 21%. Unless noted, the call rests on the fitted dose curve; in most records, active means well fitted inhibition curve with a large enough effect; inconclusive means small, poorly fitted or top-dose-only effect, or another doubt; inactive means no such curve, though single readings can be large or run the other way.

SMILES	Pf growth 48h	Pf growth 96h	Shiga inhibitor	NS1 function inh	CHX counter	SARS PLpro yeast
COc1ccc(NC(=O)C(CC(=O)O)Cc2ccc(C)cc2)cc1 (stereo not drawn)	13%	?	-10	5%	-3	0%
CC1Cc2ccccc2N1C(=O)/C=C/c1cccc(F)c1 (stereo not drawn)	251%	293%	87*	.	45*	-2%
CC(CN(C)Cc1nc(Cc2cccc(C(F)(F)F)c2)no1)CN1CCCC1 (stereo not drawn)	3%	?	2	1%	-4	1%
COc1ccc2c(c1)C(=O)CC(c1ccc3c(c1)OCCO3)O2 (stereo not drawn)	53%	67%	61*	-13%	43*	-1%
O=C(Nc1ccc2c(c1)OCO2)c1cccc(S(=O)(=O)N2CCCC2)c1	15%	.	41*	-9%	24*	-9%
COc1ccc(C(C)=O)cc1CC(C(=O)c1ccc(F)cc1)N(C)C (stereo not drawn)	?	10µM*	22	?	8	-1%
CC(=O)c1cccc(NC(=O)Nc2ccccc2)c1	54%	-2%	62*	-5%	26*	0%
Clc1ccc(OCCOCCN2CCCCC2)c(Br)c1	?	?	21	-34%	6	-8%
Cc1ccccc1NC(=O)CNC(=O)c1ccc(C(F)(F)F)cc1	17%	69%	27	8%	11	17%
C/C(C[n+]1ccccc1)=N\N=C(N)N	.	.	.	-6%	.	.
O=C(CC1Sc2ccccc2NC1=O)NCc1ccccc1 (stereo not drawn)	?	4%	-4	-9%	1	1%
Cc1cccc(OCCCC(=O)Nc2ccc(S(=O)(=O)Nc3nccs3)cc2)c1C	3%	3.7µM*	-5	18%	-2	-1%
CCOc1ccc(NC(=O)CN(C)C(=O)CCC2CCCCC2)cc1OCC	?	15µM*	.	.	.	-3%
COC(=O)C1=CN(c2ccc(OC)cc2)C=C(C(=O)OC)C1c1ccc([N+](=O)[O-])cc1	13µM*	4.1µM*	-1	-1%	-1	0%
O=C(CSc1ccccn1)c1ccc(F)cc1	.	-17%	58*	2%	34*	24%
Cc1cc(NC(=O)C2C3C(=O)N(CCC(C)C)C(C(=O)NCc4ccccc4)C34C=CC2(C)O4)no1 (stereo not drawn)	-13%	5%[5.75 µM]	-2	-11%	1	3%
COC(=O)C1(C)NC(c2cccc(C)c2)C2C(=O)N(c3ccc(F)cc3)C(=O)C21 (stereo not drawn)	-4%	3.7µM*	-7	9%	-5	0%
COc1ccc(NC(=O)CSc2nc(=O)n(CCN(C)C)c3c2CCCC3)cc1OC	?	?	.	.	.	2%
CCCCn1nnnc1NCc1ccc(N(CC)CC)cc1	1%	.	-1	-1%	-9	3%
CCN(CC)c1ccc(/C=N/Nc2cccc(C)c2)c(O)c1	-4%	?	21	9%	2	-5%
CC(C)CC(CC(C)C)=NNC(=O)c1ccc2c(c1)OCO2	?	-8%	74*	.	52*	-1%
Nc1nnc(CSc2ccc(Cl)cc2)s1	17%	?	42	7%	50*	10%
Cc1ccccc1NC(=O)COC(=O)[C@@H]1CCCN1C(=O)c1cccs1	.	.	.	.	.	-1%
CC1CCN(C(=O)Cn2nnc(-c3ccccc3)n2)CC1	21%	?	83*	-15%	30*	-4%
COc1cccc(-n2nnc3c(=O)n(CC(=O)Nc4cc(C)on4)cnc32)c1	36%[1.15 µM]	56%[1.15 µM]	30	6%	-3	0%
SMILES	Pf growth 48h	Pf growth 96h	Shiga inhibitor	NS1 function inh	CHX counter	SARS PLpro yeast
Cc1ccc(S(=O)(=O)N(CC(=O)Nc2ccccc2C(=O)O)c2ccc(Cl)cc2)cc1	-9%	210%	-9	?	-2	0%
CC(=O)N1c2ccc(S(=O)(=O)N3CCC(C(=O)Nc4ccc(C)cn4)CC3)cc2CC1C (stereo not drawn)	?	?	-9	-21%	-4	-5%
C=C1CCN(C(C)C(=O)OCc2cccc(C)c2)S(=O)(=O)c2ccccc21 (stereo not drawn)	.	.	8	.	-8	.
O=[N+]([O-])c1ccc2c(c1)nc1n2CCN(C2CCCCC2)C1	?	-9%	49*	3%	37*	0%
Cc1cc(=O)[nH]c(SCC(=O)N2CCN(C(=O)c3ccco3)CC2)n1	.	.	.	.	.	-10%
COc1cccc(C(=O)N/N=c2\sc3ccccc3n2C)c1	42%	54%	20	-39%	15*	-17%
COc1cccc(N2C(=O)CN(Cc3cc(OC)c(OC)c(OC)c3)C2=S)c1	0.33µM*	-9%	-3	6%	-2	-2%
O=C(CCS(=O)(=O)c1ccccc1)Nc1ccc(-c2nc3ccccc3s2)cc1	81%	0%	69	8%	33*	14%
CC(C)OC(=O)CC(=O)CSc1nc2c(cc1C#N)CCCC2	39%	?	82*	-4%	37*	.
Cc1csc(/N=C/c2ccc([N+](=O)[O-])cc2)n1	1%	19%	-1	22%	-2	23%
COC(=O)c1c(C)[nH]c(C(=O)CSc2ccc(Cl)cc2)c1C	147%	.	42	-4%	30*	-3%
CN1CCN(C(=O)c2cc3sccc3n2CC(=O)c2ccccc2)CC1	7%	2%	-19	2%	-6	-4%
CC(=O)NCc1cc(-c2ccc(Cl)cc2)no1	-7%	-9%[1.15 µM]	29	-3%	-1	0%
Cc1nnc(NC(=O)c2cccc(Br)c2)s1	.	17%	-9	-48%	1	-14%
CC(=O)N1c2ccc(S(=O)(=O)N(C)CC(=O)NC(C)c3ccccc3)cc2CC1C (stereo not drawn)	-12%	9.3µM*	4	3%	-2	1%
COc1ccccc1NC(=S)N(CCc1c(C)[nH]c2ccccc12)Cc1cccs1	?	?	5	?	-3	-10%
COc1cc(CC(=O)Nc2cccc(SC)c2)cc(OC)c1OC	-24%	?	23	.	1	-1%
CSc1ccccc1NC(=O)c1ccccn1	-12%	11%	45*	.	18*	-1%
CC(OC(=O)c1snc(C(=O)NC2CCCCC2)c1N)C(=O)NC1CCCCC1 (stereo not drawn)	17%	?	-3	-1%	-3	29%
C[C@H](CO)N1C[C@H](C)[C@@H](CN(C)C(=O)Nc2ccc(C(F)(F)F)cc2)Oc2c(NS(=O)(=O)c3cn(C)cn3)cccc2C1=O	.	.	.	.	.	5%
COc1ccc(-c2nc(N3CCN(S(=O)(=O)c4ccc(C)cc4)CC3)c3ccccc3n2)cc1	.	.	73	.	27*	.
CN(CC(=O)Nc1ccc(Cl)cc1)C(=O)c1cc(-c2cccs2)nn1-c1ccccc1	10%	0%	.	.	.	.
CSc1ccc(NC(=O)Nc2cc(C)ccn2)cc1	125%	i	171*	8%	55*	0%
